From PubChem BioAssay (NCI)
This is part of a sample that, as a whole, favours compounds with a hit. Of some 83,000 tested, about 20% had one in any assay.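 Growth was measured after 48 h exposure to one concentration of compound in 96-well plates. Values under 10 count as active.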 Values without a mark were called inactive. Activity calls are given as the source filed them.

Each compound was assayed on OVCAR-8 ovarian (assay: NCI-60 one-dose screen, 48 h (100 = growth as untreated, 0 = no growth, -100 = all killed)). Settings: 10 µM unless noted.
Method: Growth inhibition of the OVCAR-8 human tumor cell line is measured as a screen for anti-cancer activity. Cells are grown in 96 well plates and exposed to the test compound for 48 hours. Compounds are tested at a single concentration, which is 10^-5 M for most compounds. The reported endpoint is percent growth (GI% or GIPRCNT), where numbers from 0 - 100% represent growth inhibition, and numbers from -100% - 0 represent cell death. For example, a value of 40 represents 60% growth inhibition. A value of 0 means no net growth occurred over the course of the experiment. A value of -40 indicates 40% of cells at the beginning of the experiment died by the end of the experiment. A value of -100 means all cells are dead at the end of the experiment.
NCI-60 Human Tumor Cell Lines Screen was performed using the standard one-dose NCI protocol, which is described in more detail at https://dtp.cancer.gov/discovery_development/nci-60/default.htm.
Compounds with GIPRCNT values below 10 were considered active. Activity score was based on GIPRCNT using the following formula: […]
Score is 0 for GIPRCNT values of 100 or above, 50 for GIPRCNT values of 0, and 100 for GIPRCNT values of -100.

| Structure (SMILES) | growth |
| --- | --- |
| CCc1ccc(-c2ccc(NC3CCCCCC3)nn2)cc1S(N)(=O)=O | 102% |
| O=C(C(=O)c1cccnc1)c1cccnc1 | 82.6% |
| NC(N)=N/N=C\c1ccc(OCc2ccccc2)cc1 | 89.1% |
| O=C(OCc1ccc2c(Br)cc(Br)c(O)c2n1)c1cc2ccccc2[nH]1 | -23.7% (active) |
| C#CC[C@@H]1C[C@]2(C)[C@H]3CC=C4[C@H]5[C@@H](C)[C@H](C)CC[C@]5(C(=O)NCCCN5CCN(CCCN)CC5)CC[C@@]4(C)[C@]3(C)CC[C@H]2C(C)(C)[C@H]1OC(C)=O | -58.3% (active) |
| O=C1C=CC(=O)N1c1cccc(N2C(=O)C=CC2=O)c1 | 106% |
| CCCCC(CCc1ccccn1)C(=O)c1ccccc1 (stereo not given) | 112% |
| O=C1/C(=C\c2cccn2Cc2ccc(F)cc2)c2ccccc2N1c1c(Cl)cccc1Cl | 81.5% |
| Cc1cc(NC(=O)c2ccc(N)cc2)ccc1N=Nc1ccc2cc(S(=O)(=O)O)cc(S(=O)(=O)O)c2c1 | 107% |
| CCN(CC)CCCC(C)Nc1cnc(C(=O)Nc2cccc3ccc(OC)nc23)cn1 (stereo not given) | 68.2% |
| C#CCNC(=S)N/N=C(\C)c1ccccn1 | 12.4% |
| CC(C)NCCCCCNc1cc(O)cc2cccnc12 | 31.3% |
| CCN(CC)CCC(CNc1ccnc2cc(Cl)ccc12)c1ccc(O)cc1 (stereo not given) | 92.2% |
| CCCOC(=O)C1c2cc3c(cc2CC(C)C1C(=O)OCCC)OCO3 (stereo not given) | 102% |
| COc1cccc(Cn2c(-c3nonc3NC(C)=O)nc3ccccc32)c1 | 50.9% |
| CN(C)c1ccc(C(c2ccccc2)c2ccc(N(C)C)cc2)cc1 | 90.9% |
| COc1cc(-c2n/c(=C\c3c(O)[nH]c4cc(Cl)ccc34)cc3c2=Nc2ccccc2-3)cc(OC)c1OC | 59.3% |
| O=C(CI)NCCNc1cccc2c(S(=O)(=O)O)cccc12 | 110% |
| NC(=S)N/N=C(/c1cccs1)C1CC1 | 67.7% |
| c1ccc(-c2[nH]c3ccccc3c2-c2ccccc2)cc1 | 92% |

| Structure (SMILES) | growth |
| --- | --- |
| O=[N+]([O-])c1ccccc1CN1CCCCC1 | 108% |
| Clc1cn2cc(-c3ccc(Cl)c(Cl)c3Cl)nc2s1 | 99.5% |
| COC(=O)C(CCC(=O)CCl)N1C(=O)c2ccccc2C1=O (stereo not given) | 59.2% |
| COc1ccc(/C=C2\N=C(c3cccnc3)N(c3ccccc3)NC2=O)cc1 | 95.9% |
| CC(=O)c1ccc(-n2c(-c3cc(-c4ccsc4)n[nH]3)n[nH]c2=S)cc1 | 98.9% |
| CC(C)N1CCN(c2ccncc2S(=O)(=O)N2CCN(C)CC2)CC1 | 103% |
| CCCCCNCCCCCNc1cc(OC)cc2cccnc12 | 101% |
| CC(C)c1ccc(Cn2ccc3c4c(N)nc(NC5CC5)nc4ccc32)cc1 | -77.8% (active) |
| COC(=O)c1cc2oc(/C=N/NC(=O)c3cc4oc(-c5cccc(C(F)(F)F)c5)cc4[nH]3)cc2n1Cc1ccccc1 | 75.2% |
| CC(=O)N1N=C(c2ccc(C)cc2)CC1c1cn(-c2ccccc2)nc1-c1cccc(Nc2ccnc3cc(Cl)ccc23)c1 (stereo not given) | 46.4% |
| Cc1cc(C)c(C#N)c(SCC(=O)c2sc3c(C#N)c(C)cc(C)[n+]3c2[O-])n1 | 20.4% |
| C=CCN(CCOC(=O)c1ccc([N+](=O)[O-])cc1)CCOC(=O)c1ccc([N+](=O)[O-])cc1 | 98.7% |
| O=c1c2sc3ncc(Cl)cc3c2nnn1-c1cccc(Cl)c1 | 79.8% |
| Cc1ccc(S(=O)(=O)NC(CCC(=O)Nc2ccc(Cl)cc2)C(=O)Nc2ccc(Cl)cc2)cc1 (stereo not given) | 39.2% |
| CC(C)(C)CC(C)(C)NCc1cc(C(C)(C)C)cc(CNC(C)(C)CC(C)(C)C)c1O | 86.4% |
| COc1ccc(NC(=O)C2c3ccccc3C(=O)N(CC(C)C)C2c2cccs2)cc1 (stereo not given) | 89.1% |
| COc1ccc(-c2nc3ccc(Cc4ccc5nc(-c6ccc(OC)cc6)[nH]c5c4)cc3[nH]2)cc1 | 15.1% |
| FC(F)(F)c1ccc(/C=N/Nc2nnc3n2N=C(c2ccc(Cl)cc2)CS3)cc1 | 19.9% |
| CCN(CC)CCCC(C)Nc1cnc(C(=O)Nc2cc(C)cc3cccnc23)cn1 (stereo not given) | 86.9% |
| CCOC(=O)c1ccc(NC(=O)NC2=NCCS2)cc1 | 27.1% |
